The values that follow come from PubChem BioAssay (NCI).

This is part of a sample that, as a whole, favours compounds with a hit. Of some 83,000 tested, about 20% had one in any assay.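 The test compound was applied at a single concentration to cells in 96-well plates for 48 hours, and percent growth was recorded.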 Unmarked numbers belong to inactive results. The source made the active and inactive calls. How the source made its calls: active means growth percent below 10; inactive means the rest.

Among the test systems are SK-MEL-2 melanoma; EKVX NSCLC; SN12C renal; UO-31 renal; TK-10 renal; ACHN renal; CAKI-1 renal; A498 renal; CCRF-CEM leukemia; MOLT-4 leukemia; RPMI-8226 leukemia; OVCAR-8 ovarian; OVCAR-5 ovarian; IGROV1 ovarian; OVCAR-3 ovarian; HS 578T breast; NCI/ADR-RES ovarian; SK-OV-3 ovarian; SR leukemia; OVCAR-4 ovarian.
Assay in all cases: NCI-60 one-dose screen, 48 h (100 = growth as untreated, 0 = no growth, -100 = all killed)
What all share (settings): 10 µM unless noted

Turning to `COc1nc2ccccc2cc1-c1nc2c(cnn2-c2ccccc2)c(=O)[nH]1`, the growth was 12.9% in the experiment with SK-MEL-2 melanoma; 58.5% in the experiment with EKVX NSCLC; 65.8% in the experiment on SN12C renal; 40.2% with UO-31 renal; 72% in the experiment with TK-10 renal; 57.6% in the experiment on ACHN renal. For the same compound, the growth was 42.1% in the experiment on CAKI-1 renal; 18.9% in the experiment with A498 renal; 21.1% in the experiment with CCRF-CEM leukemia; 40.4% in the experiment with MOLT-4 leukemia; 44.2% with RPMI-8226 leukemia; 63.3% in the experiment with OVCAR-8 ovarian. Moreover, the growth in the experiment with OVCAR-5 ovarian was 79.5%; in the experiment with IGROV1 ovarian, 48.1%; in the experiment on OVCAR-3 ovarian it was 7.05% (active); in the experiment on HS 578T breast, 50.2%; in the experiment with NCI/ADR-RES ovarian, 40.7%.

`COc1cc(Nc2nc(NCCN)nc3cc[nH]c(=O)c23)cc(OC)c1`: the growth with SK-MEL-2 melanoma is 30.8%; in the experiment with EKVX NSCLC, 87.5%; with SN12C renal, 70.3%; in the experiment on UO-31 renal, 112%; in the experiment on TK-10 renal it was 95.3%; in the experiment with ACHN renal, 99%. For the same compound, the growth with CAKI-1 renal was 94.1%; in the experiment on A498 renal, 111%; in the experiment on CCRF-CEM leukemia, 68.6%; with MOLT-4 leukemia, 74.4%; in the experiment with RPMI-8226 leukemia, 80%; in the experiment with OVCAR-8 ovarian it was 76.3%. The growth in the experiment on OVCAR-5 ovarian was 67.9%; in the experiment with SK-OV-3 ovarian, 51.4%; in the experiment with IGROV1 ovarian, 57.8%; with OVCAR-3 ovarian it was 109%; with HS 578T breast it was 82.5%; in the experiment with NCI/ADR-RES ovarian it was 98.6%.

Consider `N#Cc1c(-c2ccccc2)nc(SCC(=O)Nc2nc(-c3ccc(Cl)cc3)cs2)[nH]c1=O`, for which the growth is 92.3% in the experiment with SK-MEL-2 melanoma; 106% with EKVX NSCLC; 104% in the experiment with SN12C renal; 83.2% with UO-31 renal; 110% in the experiment on TK-10 renal; 103% in the experiment with ACHN renal. In addition, the growth was 89% in the experiment on CAKI-1 renal; 87.7% in the experiment with A498 renal; 92.2% with CCRF-CEM leukemia; 89.8% in the experiment on MOLT-4 leukemia; 92.5% with RPMI-8226 leukemia; 99.1% in the experiment with OVCAR-8 ovarian. Further, the growth with OVCAR-5 ovarian is 90.7%; with SK-OV-3 ovarian it was 85.2%; with IGROV1 ovarian, 96.5%; in the experiment on OVCAR-3 ovarian, 108%; with HS 578T breast, 88.6%; in the experiment with NCI/ADR-RES ovarian it was 103%.

For the compound `CC1(C)C2CC1C1(/C=N/NC(N)=S)C(C2)C(C#N)(C#N)C1(C#N)C#N` (centres undefined), the growth was 90.3% in the experiment on SK-MEL-2 melanoma; 87.6% in the experiment with SN12C renal; 51.4% with UO-31 renal; 116% in the experiment on TK-10 renal; 44.8% in the experiment on ACHN renal; 104% with CAKI-1 renal. For the same compound, the growth was 94.3% with A498 renal; 16% in the experiment with CCRF-CEM leukemia; 11.3% in the experiment on MOLT-4 leukemia; 4.63% (active) in the experiment with SR leukemia; 30.4% with RPMI-8226 leukemia; 126% in the experiment on OVCAR-5 ovarian. For the same compound, the growth in the experiment on OVCAR-4 ovarian was 94.3%; with SK-OV-3 ovarian, 103%; in the experiment on IGROV1 ovarian it was 67.1%; in the experiment with OVCAR-3 ovarian, 63.1%; in the experiment with HS 578T breast, 88.7%; in the experiment on NCI/ADR-RES ovarian, 93.5%.

Take `COc1ccc(S(=O)(=O)n2cc(C3OC(c4cc(OC)c(OC)c(OC)c4)=NN3C(C)=O)c3ccccc32)cc1OC` (centres undefined): the growth is 95.5% in the experiment with SK-MEL-2 melanoma; 88% with SN12C renal; 58.2% in the experiment with UO-31 renal; 94.9% with TK-10 renal; 85.3% in the experiment on ACHN renal; 76.2% in the experiment on CAKI-1 renal. For the same compound, the growth is 117% in the experiment with A498 renal; 73.4% in the experiment with CCRF-CEM leukemia; 58.7% with MOLT-4 leukemia; 61.5% in the experiment on RPMI-8226 leukemia; 80.9% in the experiment on OVCAR-8 ovarian; 85.8% with OVCAR-5 ovarian. Further, the growth with OVCAR-4 ovarian is 77.9%; in the experiment with IGROV1 ovarian it was 83.5%; with OVCAR-3 ovarian, 112%; with HS 578T breast, 92.3%; in the experiment on NCI/ADR-RES ovarian it was 81.7%.

Regarding `O=C1NC(=O)C(c2ccccc2)(c2ccccc2)N1Cc1cn(-c2c3ccccc3nc3ccccc23)nn1`, the growth in the experiment with SK-MEL-2 melanoma is 97.9%; in the experiment on SN12C renal, 83.6%; in the experiment with UO-31 renal, 62.4%; with TK-10 renal, 74.9%; in the experiment with ACHN renal it was 81.5%; in the experiment on CAKI-1 renal, 73.5%. The growth in the experiment on A498 renal was 77.7%; in the experiment with CCRF-CEM leukemia, 64.6%; with MOLT-4 leukemia, 53.5%; in the experiment with SR leukemia it was 31.4%; with RPMI-8226 leukemia, 72.4%; in the experiment on OVCAR-5 ovarian, 103%. For the same compound, the growth in the experiment on SK-OV-3 ovarian is 83.5%; in the experiment with IGROV1 ovarian, 83.3%; in the experiment on OVCAR-3 ovarian it was 87%; in the experiment on HS 578T breast, 83%; with NCI/ADR-RES ovarian, 87%.

Turning to `Cc1ccc(C2CC(c3ccc(Nc4ccnc5cc(Cl)ccc45)cc3)=NN2C=O)cc1` (centres undefined), the growth with SK-MEL-2 melanoma is 72.2%; in the experiment on SN12C renal, 55.1%; with UO-31 renal it was 31.9%; in the experiment on TK-10 renal, 83.2%; in the experiment with ACHN renal, 34.8%; in the experiment with CAKI-1 renal it was 49%. The growth was 73.4% in the experiment on A498 renal; 28.2% in the experiment on CCRF-CEM leukemia; 31.8% in the experiment on MOLT-4 leukemia; 19.8% in the experiment with RPMI-8226 leukemia; 59.8% with OVCAR-8 ovarian; 94.8% in the experiment on OVCAR-5 ovarian. In addition, the growth with OVCAR-4 ovarian is 38.7%; with SK-OV-3 ovarian, 84.8%; in the experiment with IGROV1 ovarian, 48.2%; in the experiment with OVCAR-3 ovarian, 30.6%; in the experiment with HS 578T breast, 61.8%; in the experiment with NCI/ADR-RES ovarian it was 42.3%.

Regarding `CCc1ccc(Oc2c(-c3ccc(OCc4ccc(Cl)cc4)cc3O)n[nH]c2C(F)(F)F)cc1`, the growth in the experiment on EKVX NSCLC was 15.7%; with SN12C renal, 15.3%; in the experiment with UO-31 renal, -10.4% (active); with TK-10 renal it was 16.1%; in the experiment with ACHN renal, 5.7% (active); in the experiment on CAKI-1 renal, 29.6%. Also, the growth with A498 renal is 11.2%; with CCRF-CEM leukemia it was 11.7%; in the experiment on MOLT-4 leukemia it was -3.23% (active); in the experiment on SR leukemia, 12.7%; in the experiment on RPMI-8226 leukemia, 1.99% (active); in the experiment with OVCAR-5 ovarian, 85.9%. The growth with OVCAR-4 ovarian is 16.5%; in the experiment with SK-OV-3 ovarian, 27%; in the experiment with IGROV1 ovarian it was 22%; in the experiment with OVCAR-3 ovarian, 0.589% (active); in the experiment on HS 578T breast, 27.9%; in the experiment on NCI/ADR-RES ovarian, 16.5%.

In the case of `O=C(/C=C/c1cccc2ccccc12)c1ccc(NC(=O)c2ccccc2CN2C(=O)c3ccccc3C2=O)cc1`, the growth was 95.5% with SK-MEL-2 melanoma; 80.3% with SN12C renal; 50.7% in the experiment with UO-31 renal; 100% in the experiment on TK-10 renal; 73% with ACHN renal; 37.9% with CAKI-1 renal. Moreover, the growth with A498 renal is 88.5%; in the experiment on CCRF-CEM leukemia it was 39.7%; with MOLT-4 leukemia, 51.2%; with SR leukemia, 23.5%; with OVCAR-8 ovarian it was 75.4%; in the experiment on OVCAR-5 ovarian it was 96.6%. The growth in the experiment with OVCAR-4 ovarian is 58.7%; with SK-OV-3 ovarian, 82.3%; in the experiment with IGROV1 ovarian, 79.1%; in the experiment with OVCAR-3 ovarian, 34.7%; in the experiment on HS 578T breast, 66.2%; with NCI/ADR-RES ovarian it was 61%.
